The text below walks through data of PubChem BioAssay AID720566 (Broad Institute, 2013).

SMILES strings stand for the structures. Potency and affinity values are given separately. Calls of active or inactive are those of the source.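 The calls were made as follows: active = in all runs, an absorbance decrease of 25% or more of the average positive control decrease; inconclusive = runs conflict, with both active and inactive results; inactive = all runs inactive, opposite-direction effects included.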

Sequence of Protein disulfide-isomerase A6 (Homo sapiens) (Q15084 whole entry, looked up): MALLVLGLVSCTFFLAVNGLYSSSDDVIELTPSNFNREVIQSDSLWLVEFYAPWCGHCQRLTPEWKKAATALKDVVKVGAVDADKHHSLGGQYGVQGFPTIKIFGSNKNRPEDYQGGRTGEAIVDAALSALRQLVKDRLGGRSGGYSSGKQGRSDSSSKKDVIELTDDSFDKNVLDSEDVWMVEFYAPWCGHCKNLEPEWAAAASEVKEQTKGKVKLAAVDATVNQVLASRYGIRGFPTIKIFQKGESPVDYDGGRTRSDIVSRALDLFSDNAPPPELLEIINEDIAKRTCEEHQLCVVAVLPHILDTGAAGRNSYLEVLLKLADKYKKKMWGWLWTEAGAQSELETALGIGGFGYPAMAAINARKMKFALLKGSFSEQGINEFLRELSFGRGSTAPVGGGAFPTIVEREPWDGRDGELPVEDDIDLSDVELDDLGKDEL

This test concerns the target Protein disulfide-isomerase A6 (Homo sapiens) (UniProt Q15084). The experiment in a line: inhibitors of ERp5-mediated insulin aggregation, dose response, biochemical, turbidity, absorbance 650 nm, cherry-picked samples (AID 720566).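 Also: negative values mean less insulin aggregation so ERp5 inhibition.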 The note with it: Recombinant ERp5 insulin aggregation; series mostly up to 35 µM.
For the molecule `C[C@@H]1CN([C@@H](C)CO)C(=O)c2cc(C#CC3(O)CCCC3)cnc2O[C@H]1CN(C)C(=O)Cc1cccnc1`, the result was inactive.

As for `CN(CC(=O)Nc1ccc(F)c(F)c1F)C(=O)c1cc(-c2ccncc2)nc2ccccc12`, the result was inactive. In the case of `CCC[C@@H](CN1CCC[C@H]1CN1C(N)=NC[C@H]1CC(C)C)N1C[C@@H]([C@H](C)CC)N(CCCC2CCCC2)C1=N`, the result was inactive. For `CCCNC(=O)C[C@@H]1C[C@@H]2c3cc(NS(C)(=O)=O)ccc3O[C@@H]2[C@H](CO)O1` the value was “inactive”.

Regarding `CCC(=O)Nc1ccc2c(c1)C(=O)N(C)[C@H]1CC[C@@H](CC(=O)NCC3CC3)O[C@H]1CO2`, the outcome was inactive. For `Cc1cccc(S(=O)(=O)N(C)C[C@H]2OCc3cnnn3CCCC(=O)N([C@@H](C)CO)C[C@H]2C)c1` the value was “inactive”; for `C[C@H](CO)N1C[C@H](C)[C@H](CN(C)Cc2cccc(F)c2)Oc2ncc(Br)cc2C1=O`, “inactive”; for `Cc1cc2occ(CC(=O)NNC(=O)c3ccccc3)c2cc1C`, “inactive”.
